Out of some 310,000 compounds screened, about 14,000 (4.5%) showed an effect of 50% or more. The effect is printed as a negative number. The list comes from a sample in which strong results are over-represented; it also holds similar structures and randomly drawn compounds.
Target: human ether-à-go-go-related gene (hERG) potassium channel (human, UniProt Q12809)
Assay: primary screen, population patch clamp on CHO cells stably expressing hERG; higher = less effect of the substance
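Also: peak tail current of the secondary pulse compared with the same well before compound.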

human ether-à-go-go-related gene (hERG) potassium channel, sequence (Q12809 whole entry, looked up): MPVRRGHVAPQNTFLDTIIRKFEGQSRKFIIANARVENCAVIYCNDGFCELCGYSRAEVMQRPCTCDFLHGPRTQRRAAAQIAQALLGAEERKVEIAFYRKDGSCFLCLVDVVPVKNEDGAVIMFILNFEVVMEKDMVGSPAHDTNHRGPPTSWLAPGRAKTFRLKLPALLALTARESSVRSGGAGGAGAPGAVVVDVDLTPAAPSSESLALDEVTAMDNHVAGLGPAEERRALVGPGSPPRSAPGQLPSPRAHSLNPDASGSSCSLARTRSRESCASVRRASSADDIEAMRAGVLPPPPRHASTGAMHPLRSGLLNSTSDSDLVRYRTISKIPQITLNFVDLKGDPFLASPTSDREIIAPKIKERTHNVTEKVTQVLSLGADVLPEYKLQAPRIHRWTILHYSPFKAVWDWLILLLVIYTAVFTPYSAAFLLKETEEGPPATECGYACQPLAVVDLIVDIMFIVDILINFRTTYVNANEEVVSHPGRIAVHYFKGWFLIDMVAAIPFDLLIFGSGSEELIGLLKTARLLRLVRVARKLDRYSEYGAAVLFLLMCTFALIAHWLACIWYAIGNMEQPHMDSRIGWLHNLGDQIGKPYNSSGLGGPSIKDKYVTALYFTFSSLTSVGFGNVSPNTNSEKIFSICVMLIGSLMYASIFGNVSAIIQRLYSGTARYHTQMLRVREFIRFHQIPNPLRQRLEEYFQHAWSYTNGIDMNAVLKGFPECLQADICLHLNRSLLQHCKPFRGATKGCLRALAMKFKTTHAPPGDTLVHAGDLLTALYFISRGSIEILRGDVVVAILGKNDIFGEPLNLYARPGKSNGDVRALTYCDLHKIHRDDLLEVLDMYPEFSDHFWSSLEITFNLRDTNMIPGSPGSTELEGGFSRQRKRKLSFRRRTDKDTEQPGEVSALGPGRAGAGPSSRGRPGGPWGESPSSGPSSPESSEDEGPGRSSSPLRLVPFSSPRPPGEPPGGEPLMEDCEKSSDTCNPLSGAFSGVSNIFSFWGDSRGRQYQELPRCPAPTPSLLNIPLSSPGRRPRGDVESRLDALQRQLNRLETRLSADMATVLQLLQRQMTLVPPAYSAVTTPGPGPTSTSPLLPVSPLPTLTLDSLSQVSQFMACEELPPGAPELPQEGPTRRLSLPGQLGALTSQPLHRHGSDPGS

| SMILES | hERG current change (%, negative = inhibition) at 10uM [%] |
| --- | --- |
| C=CCNC(=O)C1CC(=O)N(c2ccc(Br)cc2)C1 (centres unmarked) | -7.08 |
| O=C(NCCOC(=O)c1ccccc1)c1ccccc1 | 10.2 |
| Cc1ccc(C(=O)OCC(=O)Nc2ccccc2)cc1NC(=O)c1ccco1 | -4.37 |
| CCOc1ccc2nc(N(CCN(C)C)C(=O)c3ccc4c(c3)CCCC4)sc2c1.Cl | -1.63 |
| O=C(NCCOc1ccccc1)C1CCC(=O)N(Cc2ccc(Cl)cc2)C1 (centres unmarked) | -31.2 |
| CN(C)CCCn1cnc2c(c1=N)C(c1ccccc1)c1ccc3ccccc3c1O2 (centres unmarked) | -75.9 |
| Cc1ccc(CCNC(=O)C2CCCN(c3ncnc4c3nc3n4CCCCC3)C2)cc1 (centres unmarked) | -28.7 |
| COc1ccc(C2=NN(C(=O)c3ccco3)C(c3cc4ccccc4nc3Cl)C2)cc1 (centres unmarked) | 8.45 |
| CCOC(=O)c1noc(C)c1C(=O)Nc1nc(C)cc(C)n1 | 11.5 |
| NS(=O)(=O)c1ccc(CCNC(=O)c2ccccc2OCc2ccc(F)cc2)cc1 | 4.16 |
| C=CCc1ccc(OCCCCN2CCC(C)CC2)c(OC)c1 | -69.6 |
| COc1cccc(OCC(O)CN2CCN(CCN3C(=O)c4cccc5cccc(c45)C3=O)CC2)c1.Cl (centres unmarked) | -59.2 |
| COc1cc(/C=C/C(=O)OCC(=O)NCC(=O)Nc2cccc(C)c2C)ccc1OC(F)F | -25.7 |
| CCOc1ccccc1CN1CCN(Cc2c[nH]c3ccccc23)CC1CCO (centres unmarked) | -6.71 |
| COc1cccc(N2C(=O)C3CCCN3C2c2ccc(F)cc2)c1 (centres unmarked) | 6.88 |
| COc1ccc(CCNC(=O)c2c(N)n(CCN3CCOCC3)c3nc4ccccc4nc23)cc1OC | -8.6 |
| COC(=O)C(C)N(C#N)c1nc(C)cc(C)n1 (centres unmarked) | 8.78 |
| O=S(=O)(c1cccs1)N1CCCc2cccc(O)c21 | 7.34 |
| Cc1cc(Cl)ccc1C(=O)C1CCCN(C(=O)c2nonc2C)C1 (centres unmarked) | -26.3 |
| O=C(OCC(=O)N1CCN(C(=O)c2ccco2)CC1)c1cn(-c2ccccc2)nc1-c1ccccc1 | -67 |
| Cc1cc(=O)oc2cc(OCC(=O)NCc3ccco3)ccc12 | -6.81 |
| NC(=O)CCCSc1nc2ccccc2[nH]1 | 13.3 |
| CC(=O)OC1CC(c2cc(C(C)(C)C)c(O)c(C(C)(C)C)c2)=NO1 (centres unmarked) | 0.755 |

From PMC4336329 (PLoS ONE, 2015)
